These results are taken from ChEMBL document CHEMBL2218924, “A broad activity screen in support of a chemogenomic map for kinase signalling research and drug discovery” (Biochem J, 2013).

Experiment [1] deals with T1, Muscle, skeletal receptor tyrosine-protein kinase (Homo sapiens) (UniProt O15146).
T1 sequence (whole entry): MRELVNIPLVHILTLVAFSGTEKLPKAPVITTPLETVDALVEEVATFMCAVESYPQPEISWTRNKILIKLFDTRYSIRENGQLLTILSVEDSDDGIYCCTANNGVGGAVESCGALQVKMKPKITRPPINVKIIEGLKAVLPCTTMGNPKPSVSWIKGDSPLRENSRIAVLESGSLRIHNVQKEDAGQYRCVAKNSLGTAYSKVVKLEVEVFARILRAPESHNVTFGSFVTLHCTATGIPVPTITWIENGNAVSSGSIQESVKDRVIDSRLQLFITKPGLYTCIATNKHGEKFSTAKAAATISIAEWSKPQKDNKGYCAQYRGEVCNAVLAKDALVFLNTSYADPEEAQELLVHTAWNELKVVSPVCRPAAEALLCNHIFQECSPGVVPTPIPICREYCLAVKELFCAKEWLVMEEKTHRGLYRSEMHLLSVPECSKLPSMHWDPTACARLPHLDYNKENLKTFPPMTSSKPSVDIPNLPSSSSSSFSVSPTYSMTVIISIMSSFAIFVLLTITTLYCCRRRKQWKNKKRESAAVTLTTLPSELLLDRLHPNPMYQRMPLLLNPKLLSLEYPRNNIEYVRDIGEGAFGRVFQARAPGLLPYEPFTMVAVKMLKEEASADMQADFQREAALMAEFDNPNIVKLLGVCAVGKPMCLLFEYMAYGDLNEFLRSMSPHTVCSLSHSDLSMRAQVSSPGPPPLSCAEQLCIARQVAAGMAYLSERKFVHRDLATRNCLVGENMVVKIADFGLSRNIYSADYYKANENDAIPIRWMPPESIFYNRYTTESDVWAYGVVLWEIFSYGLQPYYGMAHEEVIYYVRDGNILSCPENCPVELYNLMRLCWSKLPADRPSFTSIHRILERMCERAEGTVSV
Particulars: at 1 µM.

The target of experiment [2] is T1, Muscle, skeletal receptor tyrosine-protein kinase (Homo sapiens). Particulars: at 10 µM.
Experiment [3] has as its target T2, Serine/threonine-protein kinase Nek11 (Homo sapiens) (UniProt Q8NG66).
T2 sequence (whole entry): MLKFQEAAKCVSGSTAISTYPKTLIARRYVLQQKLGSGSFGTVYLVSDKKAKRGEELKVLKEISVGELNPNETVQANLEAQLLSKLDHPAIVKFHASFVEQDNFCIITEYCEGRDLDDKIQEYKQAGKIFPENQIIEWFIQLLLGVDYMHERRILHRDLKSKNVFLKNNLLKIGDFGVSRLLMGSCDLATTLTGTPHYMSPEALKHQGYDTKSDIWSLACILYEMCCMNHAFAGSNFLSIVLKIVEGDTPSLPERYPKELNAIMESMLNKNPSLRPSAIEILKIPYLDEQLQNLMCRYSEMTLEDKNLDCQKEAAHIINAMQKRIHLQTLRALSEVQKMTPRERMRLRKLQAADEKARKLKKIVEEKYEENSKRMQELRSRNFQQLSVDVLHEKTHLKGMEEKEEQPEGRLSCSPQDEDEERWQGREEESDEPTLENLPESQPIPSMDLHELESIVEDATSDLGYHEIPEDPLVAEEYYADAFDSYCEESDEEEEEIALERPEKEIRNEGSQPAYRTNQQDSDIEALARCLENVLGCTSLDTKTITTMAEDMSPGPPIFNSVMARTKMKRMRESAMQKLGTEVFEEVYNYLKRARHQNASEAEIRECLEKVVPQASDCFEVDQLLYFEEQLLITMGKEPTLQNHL
The note with it: at 1 µM.

In experiment [4] the target is T2, Serine/threonine-protein kinase Nek11 (Homo sapiens). The note with it: at 10 µM.
Experiment [5] addresses T3, Serine/threonine-protein kinase Nek2 (Homo sapiens) (UniProt P51955).
T3 sequence (whole entry): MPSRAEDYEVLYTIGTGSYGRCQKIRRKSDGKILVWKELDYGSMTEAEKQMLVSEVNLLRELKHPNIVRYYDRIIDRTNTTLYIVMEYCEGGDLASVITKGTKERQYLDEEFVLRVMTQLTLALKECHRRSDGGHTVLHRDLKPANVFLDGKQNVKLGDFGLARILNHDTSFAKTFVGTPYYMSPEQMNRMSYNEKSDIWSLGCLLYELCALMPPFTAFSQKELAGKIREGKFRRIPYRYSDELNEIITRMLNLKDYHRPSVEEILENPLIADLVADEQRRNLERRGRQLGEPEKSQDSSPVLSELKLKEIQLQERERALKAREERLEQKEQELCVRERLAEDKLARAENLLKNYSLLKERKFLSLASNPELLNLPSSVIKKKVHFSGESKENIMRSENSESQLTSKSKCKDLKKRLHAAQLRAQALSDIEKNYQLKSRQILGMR
Particulars: at 1 µM.

For experiment [6], the target named is T3, Serine/threonine-protein kinase Nek2 (Homo sapiens). The note with it: at 10 µM.
Experiment [7] has as its target T4, Serine/threonine-protein kinase Nek3 (Homo sapiens) (UniProt P51956).
T4 sequence (whole entry): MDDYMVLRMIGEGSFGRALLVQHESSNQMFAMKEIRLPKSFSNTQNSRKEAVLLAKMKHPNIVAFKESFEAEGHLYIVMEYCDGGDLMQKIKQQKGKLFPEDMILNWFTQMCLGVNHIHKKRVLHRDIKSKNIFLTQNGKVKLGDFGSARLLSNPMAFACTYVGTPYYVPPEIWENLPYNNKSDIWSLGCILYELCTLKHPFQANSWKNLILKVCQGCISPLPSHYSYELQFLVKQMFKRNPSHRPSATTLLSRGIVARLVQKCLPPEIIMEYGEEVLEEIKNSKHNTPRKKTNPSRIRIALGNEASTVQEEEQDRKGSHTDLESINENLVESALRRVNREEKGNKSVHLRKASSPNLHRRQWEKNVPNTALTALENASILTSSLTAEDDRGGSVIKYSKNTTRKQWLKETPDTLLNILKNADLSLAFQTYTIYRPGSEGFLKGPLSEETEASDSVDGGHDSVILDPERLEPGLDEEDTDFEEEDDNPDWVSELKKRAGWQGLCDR
The note with it: at 1 µM.

Experiment [8] concerns the target T4, Serine/threonine-protein kinase Nek3 (Homo sapiens). Particulars: at 10 µM.
The target in experiment [9] is Serine/threonine-protein kinase tousled-like 2 (Homo sapiens) (UniProt Q86UE8). Particulars: at 1 µM.
For experiment [10] the target is unchanged. Particulars: at 10 µM.
For experiment [11], the target named is T5, Testis-specific serine/threonine-protein kinase 1 (Homo sapiens) (UniProt Q9BXA7).
T5 sequence (whole entry): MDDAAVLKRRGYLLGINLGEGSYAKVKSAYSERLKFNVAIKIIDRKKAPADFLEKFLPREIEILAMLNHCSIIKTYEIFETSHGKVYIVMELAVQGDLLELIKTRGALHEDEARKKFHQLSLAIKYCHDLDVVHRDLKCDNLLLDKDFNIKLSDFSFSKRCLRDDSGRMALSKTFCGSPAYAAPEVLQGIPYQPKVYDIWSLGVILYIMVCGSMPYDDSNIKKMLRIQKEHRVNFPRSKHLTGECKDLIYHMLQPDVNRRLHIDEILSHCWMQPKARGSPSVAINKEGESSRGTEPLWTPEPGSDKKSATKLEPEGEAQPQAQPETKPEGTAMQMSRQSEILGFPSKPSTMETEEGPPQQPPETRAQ
The note with it: at 1 µM.

For experiment [12], the target named is T5, Testis-specific serine/threonine-protein kinase 1 (Homo sapiens). The note with it: at 10 µM.
The target of experiment [13] is T6, Testis-specific serine/threonine-protein kinase 2 (Homo sapiens) (UniProt Q96PF2).
T6 sequence (whole entry): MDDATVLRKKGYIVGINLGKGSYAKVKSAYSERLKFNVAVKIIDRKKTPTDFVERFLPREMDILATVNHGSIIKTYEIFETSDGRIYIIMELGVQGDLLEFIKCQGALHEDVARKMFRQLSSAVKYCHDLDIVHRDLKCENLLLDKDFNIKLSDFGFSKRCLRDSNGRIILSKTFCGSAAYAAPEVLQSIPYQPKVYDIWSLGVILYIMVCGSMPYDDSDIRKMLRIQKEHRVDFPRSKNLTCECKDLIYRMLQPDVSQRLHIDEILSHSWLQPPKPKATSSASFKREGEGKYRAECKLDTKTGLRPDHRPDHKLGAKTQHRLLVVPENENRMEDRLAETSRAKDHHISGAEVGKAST
The note with it: at 10 µM.

In experiment [14] the target is T7, Tyrosine-protein kinase Tec (Homo sapiens) (UniProt P42680).
T7 sequence (whole entry): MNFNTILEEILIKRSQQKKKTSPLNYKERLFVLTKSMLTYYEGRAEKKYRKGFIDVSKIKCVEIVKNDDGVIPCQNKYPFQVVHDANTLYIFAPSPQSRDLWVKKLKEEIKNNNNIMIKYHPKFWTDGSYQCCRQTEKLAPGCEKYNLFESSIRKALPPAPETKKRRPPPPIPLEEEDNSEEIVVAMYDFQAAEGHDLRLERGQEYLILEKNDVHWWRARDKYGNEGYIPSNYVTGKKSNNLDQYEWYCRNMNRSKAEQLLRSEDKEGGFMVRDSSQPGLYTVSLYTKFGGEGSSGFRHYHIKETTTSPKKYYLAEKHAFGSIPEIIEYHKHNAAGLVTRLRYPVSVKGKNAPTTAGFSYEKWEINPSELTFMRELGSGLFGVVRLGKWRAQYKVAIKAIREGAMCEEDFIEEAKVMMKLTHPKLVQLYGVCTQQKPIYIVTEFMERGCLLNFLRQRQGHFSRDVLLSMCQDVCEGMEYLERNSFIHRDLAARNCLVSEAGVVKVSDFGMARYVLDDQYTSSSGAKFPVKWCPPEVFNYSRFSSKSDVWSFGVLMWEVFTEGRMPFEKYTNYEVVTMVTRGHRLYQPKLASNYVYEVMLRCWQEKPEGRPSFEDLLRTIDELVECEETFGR
Particulars: at 1 µM.

The target in experiment [15] is T7, Tyrosine-protein kinase Tec (Homo sapiens). Particulars: at 10 µM.
In experiment [16] the target is Angiopoietin-1 receptor (Homo sapiens) (UniProt Q02763). Particulars: at 1 µM.
The target is the same in experiment [17]. Particulars: at 10 µM.
For experiment [18], the target named is High affinity nerve growth factor receptor (Homo sapiens) (UniProt P04629). Particulars: at 1 µM.
For experiment [19] the target is unchanged. Particulars: at 10 µM.
Experiment [20] concerns the target BDNF/NT-3 growth factors receptor (Homo sapiens) (UniProt Q16620). Particulars: at 1 µM.

Serine/threonine-protein kinase tousled-like 2 (Homo sapiens), sequence (Q86UE8 whole entry, looked up): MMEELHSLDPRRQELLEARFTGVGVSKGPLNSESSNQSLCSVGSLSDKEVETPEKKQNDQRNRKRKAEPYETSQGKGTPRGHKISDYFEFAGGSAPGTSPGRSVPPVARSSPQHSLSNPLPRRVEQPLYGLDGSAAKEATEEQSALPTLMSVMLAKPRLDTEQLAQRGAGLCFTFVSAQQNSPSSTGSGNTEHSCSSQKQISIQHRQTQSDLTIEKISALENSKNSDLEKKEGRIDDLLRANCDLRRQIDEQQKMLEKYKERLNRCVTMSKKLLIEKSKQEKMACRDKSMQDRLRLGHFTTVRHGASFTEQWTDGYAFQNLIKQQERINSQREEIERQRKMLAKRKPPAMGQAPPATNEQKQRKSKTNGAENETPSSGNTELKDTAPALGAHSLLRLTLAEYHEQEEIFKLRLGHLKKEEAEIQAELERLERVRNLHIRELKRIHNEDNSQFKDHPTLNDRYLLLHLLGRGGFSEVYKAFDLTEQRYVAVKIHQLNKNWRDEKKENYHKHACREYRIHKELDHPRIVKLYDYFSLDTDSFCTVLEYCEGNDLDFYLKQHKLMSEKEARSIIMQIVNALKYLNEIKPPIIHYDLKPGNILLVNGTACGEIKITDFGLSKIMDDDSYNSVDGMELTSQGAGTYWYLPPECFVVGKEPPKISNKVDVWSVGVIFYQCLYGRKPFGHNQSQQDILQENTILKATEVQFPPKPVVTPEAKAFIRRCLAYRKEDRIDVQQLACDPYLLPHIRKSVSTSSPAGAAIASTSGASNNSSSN
High affinity nerve growth factor receptor (Homo sapiens), sequence (P04629 33-796 limits assumed): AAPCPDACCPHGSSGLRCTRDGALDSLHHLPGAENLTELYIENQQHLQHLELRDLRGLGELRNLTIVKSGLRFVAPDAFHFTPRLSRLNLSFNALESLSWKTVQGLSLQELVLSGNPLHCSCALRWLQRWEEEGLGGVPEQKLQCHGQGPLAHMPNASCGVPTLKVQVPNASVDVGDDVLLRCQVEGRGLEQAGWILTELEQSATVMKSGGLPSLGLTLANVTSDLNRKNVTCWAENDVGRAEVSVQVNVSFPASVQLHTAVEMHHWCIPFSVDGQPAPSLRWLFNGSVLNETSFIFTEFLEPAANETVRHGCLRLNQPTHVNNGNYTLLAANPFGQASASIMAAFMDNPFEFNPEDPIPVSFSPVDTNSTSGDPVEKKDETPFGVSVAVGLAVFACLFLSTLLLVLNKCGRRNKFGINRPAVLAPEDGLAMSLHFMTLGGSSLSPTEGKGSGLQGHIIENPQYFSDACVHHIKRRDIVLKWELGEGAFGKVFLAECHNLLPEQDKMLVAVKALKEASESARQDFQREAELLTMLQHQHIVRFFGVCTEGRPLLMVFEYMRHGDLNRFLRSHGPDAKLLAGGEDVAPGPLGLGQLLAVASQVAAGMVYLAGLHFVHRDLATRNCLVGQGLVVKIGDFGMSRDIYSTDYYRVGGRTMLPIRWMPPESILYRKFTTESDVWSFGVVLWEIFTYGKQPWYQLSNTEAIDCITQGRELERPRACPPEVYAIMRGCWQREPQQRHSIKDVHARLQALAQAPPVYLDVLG
Angiopoietin-1 receptor (Homo sapiens), sequence (Q02763 whole entry): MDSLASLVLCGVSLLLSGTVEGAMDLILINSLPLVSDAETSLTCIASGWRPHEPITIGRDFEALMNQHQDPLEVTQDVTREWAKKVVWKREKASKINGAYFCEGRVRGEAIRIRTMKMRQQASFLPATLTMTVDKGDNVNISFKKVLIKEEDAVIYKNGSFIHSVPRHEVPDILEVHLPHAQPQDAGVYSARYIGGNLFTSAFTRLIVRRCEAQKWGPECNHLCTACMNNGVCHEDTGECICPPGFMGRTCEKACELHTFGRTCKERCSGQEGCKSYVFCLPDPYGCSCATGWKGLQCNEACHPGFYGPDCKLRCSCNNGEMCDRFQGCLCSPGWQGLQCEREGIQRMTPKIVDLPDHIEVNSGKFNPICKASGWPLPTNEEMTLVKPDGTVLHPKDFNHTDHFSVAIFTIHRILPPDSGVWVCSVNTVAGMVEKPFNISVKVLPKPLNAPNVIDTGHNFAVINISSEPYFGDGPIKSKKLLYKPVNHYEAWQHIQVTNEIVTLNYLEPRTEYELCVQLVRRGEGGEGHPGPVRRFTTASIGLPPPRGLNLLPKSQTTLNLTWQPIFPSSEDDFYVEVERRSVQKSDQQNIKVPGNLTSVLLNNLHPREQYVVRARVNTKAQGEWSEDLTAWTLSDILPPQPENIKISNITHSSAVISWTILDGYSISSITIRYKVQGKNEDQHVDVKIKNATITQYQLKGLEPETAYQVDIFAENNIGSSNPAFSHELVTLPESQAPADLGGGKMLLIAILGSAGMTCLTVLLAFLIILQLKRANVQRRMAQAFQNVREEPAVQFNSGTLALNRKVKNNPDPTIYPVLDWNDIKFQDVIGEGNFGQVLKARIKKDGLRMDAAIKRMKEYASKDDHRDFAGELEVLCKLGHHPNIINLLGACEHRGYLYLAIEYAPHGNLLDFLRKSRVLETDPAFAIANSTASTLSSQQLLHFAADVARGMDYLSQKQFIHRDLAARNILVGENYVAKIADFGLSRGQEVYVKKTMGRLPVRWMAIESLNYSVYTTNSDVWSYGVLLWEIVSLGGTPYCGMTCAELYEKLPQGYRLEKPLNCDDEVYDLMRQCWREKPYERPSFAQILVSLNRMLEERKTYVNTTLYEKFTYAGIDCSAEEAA
BDNF/NT-3 growth factors receptor (Homo sapiens), sequence (Q16620 32-822 limits assumed): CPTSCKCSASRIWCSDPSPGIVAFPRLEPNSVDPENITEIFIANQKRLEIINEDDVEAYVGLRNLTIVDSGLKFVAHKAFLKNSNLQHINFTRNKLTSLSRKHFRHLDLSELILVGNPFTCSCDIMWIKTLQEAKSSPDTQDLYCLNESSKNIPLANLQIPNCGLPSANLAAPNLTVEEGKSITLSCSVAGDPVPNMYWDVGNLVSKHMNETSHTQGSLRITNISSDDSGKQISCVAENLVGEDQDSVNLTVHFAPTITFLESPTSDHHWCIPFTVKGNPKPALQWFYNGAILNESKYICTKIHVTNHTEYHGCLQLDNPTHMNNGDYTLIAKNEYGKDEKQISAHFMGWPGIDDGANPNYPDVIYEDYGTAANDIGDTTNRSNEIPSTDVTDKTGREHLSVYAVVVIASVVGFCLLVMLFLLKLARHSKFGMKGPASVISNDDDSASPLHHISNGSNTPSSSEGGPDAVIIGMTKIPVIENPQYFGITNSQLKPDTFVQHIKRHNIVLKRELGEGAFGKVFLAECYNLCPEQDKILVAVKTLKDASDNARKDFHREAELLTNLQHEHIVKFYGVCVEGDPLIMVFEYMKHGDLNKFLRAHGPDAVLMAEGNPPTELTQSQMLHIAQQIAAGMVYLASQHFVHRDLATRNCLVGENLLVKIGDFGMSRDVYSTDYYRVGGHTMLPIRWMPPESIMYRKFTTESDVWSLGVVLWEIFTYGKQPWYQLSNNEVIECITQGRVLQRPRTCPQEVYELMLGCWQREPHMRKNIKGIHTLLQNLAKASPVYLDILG

Turning to `CCOc1cc2ncnc(Nc3cccc(Br)c3)c2cc1OCC`, the residual activity in [1] was 95%; in experiment [2] it was 70%; in experiment [3], 104%; in experiment [4], 89%; in experiment [5], 77%; in experiment [6], 93%. Besides, the residual activity turned out to be 118% in experiment [7]; 88% in [8]; 98% in [9]; 95% in experiment [10]; 99% in [11]; 83% in experiment [12]. Also, the residual activity was 67% in experiment [13]; 74% in experiment [14]; 38% in experiment [15]; 48% in [16]; 46% in [17]; 87% in experiment [18]. Further, the residual activity in [19] turned out to be 43%; in experiment [20], 116%.
Consider `Cc1ccc(S(=O)(=O)/C=C/C#N)cc1`, for which the residual activity in experiment [1] is 85%; in experiment [2], 96%; in experiment [3] it was 72%; in [4] it was 81%; in experiment [5], 97%; in experiment [6], 90%. The residual activity in experiment [7] came to 90%; in [8] it was 98%; in [9], 87%; in [10], 89%; in experiment [11], 91%; in experiment [12], 107%. In addition, the residual activity in [13] is 91%; in experiment [14], 95%; in experiment [15], 90%; in experiment [16], 115%; in experiment [17] it was 118%; in experiment [18], 105%. Besides, the residual activity in [19] was 92%; in experiment [20] it was 117%.
Take `CO[C@H]1[C@@H](OC)C[C@H](C)[C@@H](OC)C2=CC(=O)C=C(NC(=O)/C(C)=C/C=C/[C@H](OC)[C@@H](OC(N)=O)/C(C)=C/[C@@H]1C)C2=O`: the residual activity in experiment [1] was 104%; in experiment [2], 85%; in experiment [3], 97%; in [4], 97%; in [5] it was 95%; in experiment [6], 84%. The residual activity came out at 101% in experiment [7]; 76% in [8]; 90% in experiment [9]; 95% in experiment [10]; 100% in experiment [11]; 88% in experiment [12]. In addition, the residual activity in experiment [13] was 75%; in experiment [14] it was 89%; in experiment [15] it was 84%; in experiment [16], 84%; in experiment [17], 76%; in experiment [18], 120%. Also, the residual activity was determined as 118% in experiment [19] and 113% in [20].

A word on the residual activity: it is the signal under treatment as a percentage of the control signal.
